Measurements: ChEMBL document CHEMBL1961873, “Compounds: GSK PKIS; Assays: Nanosyn kinase panel” (2012)

Columns and labels:
[1] = target: Tyrosine-protein kinase receptor UFO (Homo sapiens) (UniProt P30530); conditions: at 1 µM
[2] = target: Tyrosine-protein kinase Blk (Homo sapiens) (UniProt P51451); conditions: at 0.1 µM
[3] = target: Tyrosine-protein kinase Blk (Homo sapiens) (UniProt P51451); conditions: at 1 µM
[4] = target: T1, Cytoplasmic tyrosine-protein kinase BMX (Homo sapiens) (UniProt P51813); conditions: at 0.1 µM
T1 sequence (whole entry): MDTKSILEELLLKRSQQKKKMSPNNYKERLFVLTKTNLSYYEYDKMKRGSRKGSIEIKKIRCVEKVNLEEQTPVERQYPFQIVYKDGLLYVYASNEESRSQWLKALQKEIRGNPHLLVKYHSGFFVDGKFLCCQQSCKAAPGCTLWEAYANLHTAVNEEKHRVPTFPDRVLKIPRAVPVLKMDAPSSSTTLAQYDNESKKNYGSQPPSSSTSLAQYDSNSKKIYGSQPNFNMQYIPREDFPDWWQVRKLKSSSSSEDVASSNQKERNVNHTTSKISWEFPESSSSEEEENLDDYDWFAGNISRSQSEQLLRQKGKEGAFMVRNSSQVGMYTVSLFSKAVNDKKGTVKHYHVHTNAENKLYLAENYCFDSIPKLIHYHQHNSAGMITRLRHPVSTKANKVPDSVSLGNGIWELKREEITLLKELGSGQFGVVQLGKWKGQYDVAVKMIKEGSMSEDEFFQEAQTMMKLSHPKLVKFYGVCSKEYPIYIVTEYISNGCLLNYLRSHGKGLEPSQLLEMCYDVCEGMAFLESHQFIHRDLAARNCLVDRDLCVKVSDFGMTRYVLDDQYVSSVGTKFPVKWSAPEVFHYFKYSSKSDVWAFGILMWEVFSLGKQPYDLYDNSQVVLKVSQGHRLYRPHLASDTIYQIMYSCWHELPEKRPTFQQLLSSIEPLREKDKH

[5] = target: T1, Cytoplasmic tyrosine-protein kinase BMX (Homo sapiens); conditions: at 1 µM
[6] = target: Protein-tyrosine kinase 6 (Homo sapiens) (UniProt Q13882); conditions: at 0.1 µM
[7] = target: Protein-tyrosine kinase 6 (Homo sapiens) (UniProt Q13882); conditions: at 1 µM
[8] = target: Tyrosine-protein kinase BTK (Homo sapiens) (UniProt Q06187); conditions: at 0.1 µM
[9] = target: Tyrosine-protein kinase BTK (Homo sapiens) (UniProt Q06187); conditions: at 1 µM
[10] = target: Tyrosine-protein kinase CSK (Homo sapiens) (UniProt P41240); conditions: at 0.1 µM;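 also: value given is the averaged percent inhibition of CSK kinase activity, from the GSK PKIS kinase inhibitor set screening panel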
Tyrosine-protein kinase CSK (Homo sapiens), sequence (P41240 2-450 limits assumed): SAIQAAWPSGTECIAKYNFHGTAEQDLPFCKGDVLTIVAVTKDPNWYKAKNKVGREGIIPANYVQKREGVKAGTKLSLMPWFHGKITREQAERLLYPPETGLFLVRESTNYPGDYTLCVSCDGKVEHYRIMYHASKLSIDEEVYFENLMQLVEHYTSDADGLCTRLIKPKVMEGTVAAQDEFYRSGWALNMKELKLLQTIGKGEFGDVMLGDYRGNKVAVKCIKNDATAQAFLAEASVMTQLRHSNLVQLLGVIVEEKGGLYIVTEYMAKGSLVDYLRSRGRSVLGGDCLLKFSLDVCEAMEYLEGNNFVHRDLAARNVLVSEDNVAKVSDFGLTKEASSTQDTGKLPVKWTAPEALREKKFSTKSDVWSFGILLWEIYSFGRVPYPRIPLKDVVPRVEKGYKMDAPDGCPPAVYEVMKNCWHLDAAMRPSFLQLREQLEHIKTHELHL

Tyrosine-protein kinase BTK (Homo sapiens), sequence (Q06187 whole entry): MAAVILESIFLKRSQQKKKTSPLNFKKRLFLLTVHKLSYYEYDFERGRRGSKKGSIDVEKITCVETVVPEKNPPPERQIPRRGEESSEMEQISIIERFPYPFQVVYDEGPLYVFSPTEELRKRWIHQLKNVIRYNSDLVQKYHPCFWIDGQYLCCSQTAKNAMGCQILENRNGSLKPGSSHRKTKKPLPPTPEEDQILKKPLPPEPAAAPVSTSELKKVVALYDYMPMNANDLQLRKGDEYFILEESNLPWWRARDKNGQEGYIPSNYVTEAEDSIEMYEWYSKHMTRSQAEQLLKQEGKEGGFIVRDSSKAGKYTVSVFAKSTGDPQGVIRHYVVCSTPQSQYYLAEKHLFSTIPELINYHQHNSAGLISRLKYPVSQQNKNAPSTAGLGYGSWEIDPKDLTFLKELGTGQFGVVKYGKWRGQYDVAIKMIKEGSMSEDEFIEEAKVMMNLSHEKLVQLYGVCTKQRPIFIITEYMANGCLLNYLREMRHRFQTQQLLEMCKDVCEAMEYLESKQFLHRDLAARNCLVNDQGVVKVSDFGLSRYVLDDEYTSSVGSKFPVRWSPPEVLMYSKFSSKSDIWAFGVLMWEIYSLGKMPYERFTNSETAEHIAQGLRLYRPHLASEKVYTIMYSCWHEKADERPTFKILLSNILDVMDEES
Tyrosine-protein kinase Blk (Homo sapiens), sequence (P51451 2-505 limits assumed): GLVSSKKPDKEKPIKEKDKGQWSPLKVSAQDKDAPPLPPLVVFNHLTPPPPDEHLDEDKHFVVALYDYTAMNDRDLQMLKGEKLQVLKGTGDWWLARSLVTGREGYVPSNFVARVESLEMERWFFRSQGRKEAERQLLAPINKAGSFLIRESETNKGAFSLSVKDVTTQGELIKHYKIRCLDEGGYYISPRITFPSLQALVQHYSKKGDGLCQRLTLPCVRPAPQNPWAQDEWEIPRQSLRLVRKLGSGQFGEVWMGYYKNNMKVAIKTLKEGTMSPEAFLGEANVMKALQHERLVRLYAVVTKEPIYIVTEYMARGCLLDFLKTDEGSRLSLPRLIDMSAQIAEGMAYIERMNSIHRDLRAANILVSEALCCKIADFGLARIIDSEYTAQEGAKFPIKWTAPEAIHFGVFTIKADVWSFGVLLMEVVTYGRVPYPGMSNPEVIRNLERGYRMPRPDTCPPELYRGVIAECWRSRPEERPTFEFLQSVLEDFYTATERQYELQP
Protein-tyrosine kinase 6 (Homo sapiens), sequence (Q13882 whole entry, looked up): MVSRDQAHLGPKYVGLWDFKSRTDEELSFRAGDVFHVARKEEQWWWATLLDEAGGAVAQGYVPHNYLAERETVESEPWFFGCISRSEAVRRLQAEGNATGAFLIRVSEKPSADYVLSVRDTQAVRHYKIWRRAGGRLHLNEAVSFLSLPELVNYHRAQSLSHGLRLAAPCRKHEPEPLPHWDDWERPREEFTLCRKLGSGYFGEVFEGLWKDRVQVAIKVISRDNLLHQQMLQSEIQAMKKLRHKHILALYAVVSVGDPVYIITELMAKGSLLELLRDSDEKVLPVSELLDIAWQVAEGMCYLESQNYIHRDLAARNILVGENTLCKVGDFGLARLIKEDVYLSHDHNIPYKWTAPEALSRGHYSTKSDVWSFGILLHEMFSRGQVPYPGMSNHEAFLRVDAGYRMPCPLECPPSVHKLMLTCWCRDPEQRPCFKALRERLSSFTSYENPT
Tyrosine-protein kinase receptor UFO (Homo sapiens), sequence (P30530 whole entry): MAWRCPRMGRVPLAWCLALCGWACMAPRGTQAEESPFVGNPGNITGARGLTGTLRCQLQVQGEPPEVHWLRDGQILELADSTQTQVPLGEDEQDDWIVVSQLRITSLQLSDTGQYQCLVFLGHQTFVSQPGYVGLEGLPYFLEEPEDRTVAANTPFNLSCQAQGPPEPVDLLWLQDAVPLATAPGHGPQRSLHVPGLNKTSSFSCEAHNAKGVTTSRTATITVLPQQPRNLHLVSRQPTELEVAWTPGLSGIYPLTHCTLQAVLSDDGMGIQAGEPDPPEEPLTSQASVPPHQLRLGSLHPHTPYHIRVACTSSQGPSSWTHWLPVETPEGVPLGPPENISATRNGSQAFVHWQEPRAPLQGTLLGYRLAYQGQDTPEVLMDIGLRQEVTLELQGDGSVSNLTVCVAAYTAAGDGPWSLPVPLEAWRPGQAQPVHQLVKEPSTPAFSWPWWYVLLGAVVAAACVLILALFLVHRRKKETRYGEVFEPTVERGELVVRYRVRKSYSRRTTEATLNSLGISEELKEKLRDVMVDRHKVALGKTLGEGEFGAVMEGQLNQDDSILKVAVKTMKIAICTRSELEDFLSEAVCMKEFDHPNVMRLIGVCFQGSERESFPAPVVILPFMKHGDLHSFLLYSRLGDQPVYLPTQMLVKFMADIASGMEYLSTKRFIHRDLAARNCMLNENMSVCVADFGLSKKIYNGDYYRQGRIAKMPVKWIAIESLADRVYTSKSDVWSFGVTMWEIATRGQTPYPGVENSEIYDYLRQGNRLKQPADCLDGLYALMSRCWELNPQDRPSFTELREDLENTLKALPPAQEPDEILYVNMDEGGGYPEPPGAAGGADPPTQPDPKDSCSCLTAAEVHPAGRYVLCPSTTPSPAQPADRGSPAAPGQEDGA

Compound	inhibition [1] [%]	inhibition [2] [%]	inhibition [3] [%]	inhibition [4] [%]	inhibition [5] [%]	inhibition [6] [%]	inhibition [7] [%]	inhibition [8] [%]	inhibition [9] [%]	inhibition [10] [%]
CNC(=O)c1cc(-c2ccc(F)cc2)cc(-c2ccc(S(=O)(=O)N3CCCC3)cc2)c1N	-4.04	2.16	2.11	2.06	2.39	1.87	1.57	-1.58	-0.59	-0.99
COc1cc2ncn(-c3cc(OCc4ccccc4C(F)(F)F)c(C(=O)N(C)C)s3)c2cc1OC	1.68	0.87	7.34	3.03	3.07	-0.28	-0.8	-1.28	-0.85	-1.4
CCn1c(-c2nonc2N)nc2cnc(Oc3cccc(NC(=O)c4ccc(N(C)C)cc4)c3)cc21	-3.3	0.9	2.27	1.63	1.66	-0.08	-0.57	-0.86	-0.69	2.19
FC(F)(F)c1cccc(-c2nn3ncccc3c2-c2ccnc(Nc3ccc4c(c3)OCCO4)n2)c1	-1.04	4.81	45.5	7.84	29.9	4.61	28.5	-0.12	2.88	5.73
CCn1c(-c2nonc2N)nc2c(C#CC(C)(C)O)nc(OC[C@H](N)c3ccccc3)cc21	-3	3.73	2.85	3.88	5.18	2.66	2.72	0.09	0.56	-1.53
CCCN(CCS(C)(=O)=O)Cc1ccc(-c2ccc3ncnc(Nc4ccc(OCc5cccc(F)c5)c(Cl)c4)c3c2)o1	-0.23	1.35	4	0.94	3.89	4.08	7.54	-0.01	0.03	1.98
Cc1ccc(O)cc1Nc1ccnc2cc(-c3ccccn3)ccc12	-6.05	12.5	61.8	19.8	69.2	52.5	96.9	4.79	34.5	14.5
CC1=C(C(=O)Nc2cc(Cl)c3[nH]ncc3c2)C(c2ccc(C(F)(F)F)cc2)CC(=O)N1 (stereo not given)	-2.18	4.37	33.2	0.59	4.11	5.88	10.3	-0.51	0.33	4.43
COc1ccc(-c2cc3c(N)ncnc3o2)cc1	2.96	0.55	4.67	-2.47	2.73	0.01	2.82	-0.13	-0.38	-1.51
Nc1nc(-c2ccc(F)cc2)c(-c2ccc3ncccc3n2)s1	-3.07	4.2	12.1	-2.65	6.23	7.59	20.6	0.27	0.99	5.94
O=C(Nc1n[nH]c2cc(-c3ccc(F)cc3)ccc12)C1CC1	-2.92	1.55	7.03	0.57	5.89	3.22	2.76	-1.4	-0.88	3.39
COc1ccc(-c2nn3ncccc3c2-c2ccnc(Nc3ccc4c(c3)OCCO4)n2)cc1	8.45	5.51	39.5	0.12	8.65	12	67.5	0.65	3.53	-0.27
Fc1ccc(-c2nn3ncccc3c2-c2ccnc(Nc3ccc4c(c3)OCCO4)n2)cc1	-5.61	14.4	71.2	15	49.4	17.1	67.8	-1.09	5.26	3.81
COc1ccc2c(-c3ccnc(Nc4cccc(OC(F)(F)F)c4)n3)cnn2n1	-4.65	3.16	4.41	0.75	8.05	7.26	7.21	1.66	2.02	8.18
COc1cccc(-c2c[nH]c3c(N/N=C/c4ccncc4)ncnc23)c1	3.21	7.63	57.9	8.13	45.1	2.51	4.81	0.88	2.48	4.78
COC(=O)c1sc(-n2cnc3cc(OC)c(OC)cc32)cc1OCc1ccccc1C(F)(F)F	-2.03	3.54	22.4	3.04	6.66	2.66	4.35	-0.65	1.6	1.76
CN(C)CCOc1ccc(-c2nc(-c3ccncc3)c(-c3ccc4c(c3)CC/C4=N\O)[nH]2)cc1	-4.92	2.07	6.18	2.12	3.36	4.89	12.4	0.76	1.19	6.25
